# Screening results deposited in PubChem by several laboratories.
# HSV replic up: increases HSV replication in cells | HSV replication augmentation in cells, fold increase | maximum fold increase | hit rate 0.005% among 220,000 | AID 1956; in the data active means maximum fold increase above about 1.5; inconclusive means no clear call, values can overlap the other calls; tested in PC3 cells
# m-calpain inh: blocks pig calpain II enzyme activity. purified calpain II, fluorogenic peptide substrate, 30 min. inhibition, % at 16 µM. hit rate 0.37% among 220,000. AID 1236;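 active means inhibition above about 50%, limit read from the data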
# ROMK mod: modulators of human ROMK potassium channel. B-score at 10 µM. AID 1918. P48048. hit rate 2% among 130,000. Tet-inducible ROMK, thallium flux fluorescence; actives lie on both sides;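 active means signal ratio slope over the read window, or its plate-corrected B-score, at least 3 SD from the plate mean, either direction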;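 further: B-score of the F/F0 ratio slope over 7 to 12 s after thallium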
# Target sequence (P48048 whole entry, looked up): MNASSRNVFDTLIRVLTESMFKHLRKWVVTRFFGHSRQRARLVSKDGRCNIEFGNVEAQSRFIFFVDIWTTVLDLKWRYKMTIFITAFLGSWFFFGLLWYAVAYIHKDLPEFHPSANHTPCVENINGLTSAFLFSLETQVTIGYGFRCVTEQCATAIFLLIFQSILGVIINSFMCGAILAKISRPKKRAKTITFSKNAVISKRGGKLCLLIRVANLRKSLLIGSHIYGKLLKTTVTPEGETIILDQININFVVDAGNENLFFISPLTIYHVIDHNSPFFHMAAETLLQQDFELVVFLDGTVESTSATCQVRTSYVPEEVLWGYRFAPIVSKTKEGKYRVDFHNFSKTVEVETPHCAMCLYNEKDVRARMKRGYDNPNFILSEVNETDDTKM
# Arbovirus inh: blocks arbovirus infection. inhibition, % at 10 µM. arbovirus infection cell-based antiviral screen. AID 1251. hit rate 0.37% among 200,000; in the data active means inhibition above about 30%
# Efa HMGR inh: blocks class II HMG-CoA reductase of Enterococcus faecalis. purified E. faecalis HMGR, NADPH absorbance 340 nm kinetic. inhibition, % at 10 µM. hit rate 0.41% among 190,000;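 active means inhibition above a set limit, the median over all tested compounds plus 3 SD, cut at about 9.5% in these data; inconclusive means no clear call, values can overlap the other calls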;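 further: enzyme runs in reverse so mevalonate oxidation gives rising NADPH absorbance; 0% = complete reaction with DMSO and 100% = background rate lacking mevalonate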
# * hit, by the source's call; i = inactive; ? = inconclusive; . = not tested or not shown. Sampled rows, rich in hits. Any-hit rate of the full collection: about 2.1%.
SMILES,HSV replic up,m-calpain inh,ROMK mod,Arbovirus inh,Efa HMGR inh
Cc1nnc(NC(=O)CSc2nc(N)c(NC(=O)c3cccs3)c(=O)[nH]2)s1,i,8.8,.,.,.
Cc1ccccc1NC(=O)Cn1nnc(S(=O)(=O)c2ccc(C(C)(C)C)cc2)c1N,.,-3.9,-0.0195,-15.7,18.2*
CC(=O)N(C)c1nc(N)n(-c2ccccc2)n1,i,-12.2,0.396,4.2,15.9*
CC(=O)Nc1nc2cc3c(cc2s1)OCO3,i,-9.9,.,0.5,-9.4
O=C(Nc1ccc(Cl)cc1)NC1CCCCC1Cc1ccco1 (configuration not stated),i,52.9*,.,-23.2,-6.1
CCOC(=O)C1CCCN(Cc2ccccc2C)C1 (configuration not stated),i,8.6,-0.777,1.8,-5.3
N#CCSc1nc(N)c(C#N)c(C2CCCCC2)c1C#N,i,-17.9,.,34.1*,-3.2
COc1ccc(C(=O)O)cc1NC(=S)NC(=O)c1ccc(-c2ccc(Cl)cc2)o1,i,-7.1,0.612,50.4*,-0.3
CCOc1ccc(/C=N/NC(=O)CNC(=O)c2ccc(S(=O)(=O)N3CCOCC3)cc2)cc1,i,-16.2,1.15,-4.1,8.0
O=C(O)CCN1C(=O)/C(=C/c2ccc(-c3nc4ccccc4s3)o2)SC1=S,.,-71.7,.,42.2*,6.2
Cc1cc(C)c2c(n1)sc1c(=O)[nH]c(SCc3ccccc3)nc12,i,-109.6,.,-2.2,0.3
Cc1ccc(OC(=S)Nc2ccc(F)cc2)cc1,i,-2.7,-0.823,4.6,-0.6
O=C(NNS(=O)(=O)c1ccccc1[N+](=O)[O-])c1ccccc1[N+](=O)[O-],i,13.3,1.56,4.4,-0.6
Cc1ccc2nc(Cl)c(/C=N/n3c(C)nnc3C)cc2c1,i,-20.1,0.142,9.1,-5.8
CC(C)(C)C(=O)COC(=O)c1cc(-c2cccnc2)nc2ccccc12,i,-4.6,1.83,5.2,-7.6
CCOC(=O)c1c(NC(=O)Cn2cnc([N+](=O)[O-])n2)sc(C)c1C,i,13.8,0.604,-5.5,-4.1
Cn1c(N)c(C(=O)COC(=O)C2CCC(C(C)(C)C)CC2)c(=O)n(C)c1=O (configuration not stated),i,109.9*,0.393,5.8,-3.1
CSc1ccccc1C(=O)NCC(c1ccco1)N1CCCCC1 (configuration not stated),i,-10.4,-0.928,-0.2,11.7*
O=C(NCCc1ccccc1)c1cccs1,i,-44.2,0.37,-2.3,-1.7
COC(=O)c1ccc(C(NC(=O)OCc2ccccc2)/C(C)=C/[C@@H](C)C(=O)NCc2ccc(-c3ccccc3)cc2)cc1 (some centres not stated),i,-21.5,-0.0741,-4.6,14.2*
COc1ccc(N2C(=O)C(CC(N)=O)N(NC(=O)CCc3ccccc3)C2=O)cc1 (configuration not stated),i,-5.7,-0.127,-0.4,3.6
O=[N+]([O-])c1ccc(NCc2ccccc2)nc1,.,52.0*,-0.682,0.8,-3.8
Nc1ccc2c(c1)OC1(CCCC1)O2,i,21.4,0.762,-9.4,-1.9
CCOC(=O)c1c(C)[nH]c(C(=O)C(C)Cl)c1C (configuration not stated),i,-6.9,-0.138,13.0,9.8*
CCCCNC(=O)c1ccccc1C(=O)NCCCC,i,91.4*,.,2.4,-5.2
SMILES,HSV replic up,m-calpain inh,ROMK mod,Arbovirus inh,Efa HMGR inh
Cc1cc(NC(=O)Nc2cc(F)ccc2F)no1,i,6.9,.,.,.
CCN1CCN(C(c2cccs2)C(C)NS(=O)(=O)c2ccccc2)CC1 (configuration not stated),i,56.8*,-0.678,13.6,-0.4
CSC(=S)N/N=C(\C)c1ccccc1,i,0.8,10.5*,-3.7,-3.5
O=C(O)c1ccc(COc2ccccc2/C=C2\NC(=O)N(Cc3ccc(F)cc3)C2=O)cc1,i,-3.0,-0.633,-0.9,10.9*
COc1ccc(CCNc2oc(COc3ccccc3F)nc2C#N)cc1OC,i,6.4,-3.24,4.6,-2.5
Cc1oc2c(c1C(=O)c1ccc(Cl)cc1)C(=O)C(=O)c1ccccc1-2,.,61.9*,.,-43.8,-4.9
O=Cc1[nH]c2ccccc2c1N(C(=O)CCl)c1ccc([N+](=O)[O-])cc1,i,-5.7,-2.03*,.,.
